Reference: PubChem BioAssay (NCI)
About 83,000 compounds went through this panel and 20% of them were active in at least one assay; those are over-represented in the sample as a whole.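 Plates (96-well) were seeded with cells, treated with compound at one concentration, and incubated for 48 hours before percent growth was determined.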 Unmarked numbers belong to inactive results. Activity calls are given as the source filed them. How the source made its calls: active means growth percent below 10; inactive means the rest.

Each compound was assayed on PC-3 prostate (assay: NCI-60 one-dose screen, 48 h (100 = growth as untreated, 0 = no growth, -100 = all killed)). Conditions: 10 µM.

SMILES | growth
CNC(=O)c1cc(Oc2ccc3c(c2)sc2nc(-c4ccc(N)cc4)cn23)ccn1 | 29.2%
COc1ccc2c(c1)OC(N)=C(C#N)C2c1cc(OC)c(OC)c(OC)c1 (stereo unspecified) | 19.7%
S=C(NCc1ccccc1)NCc1ccccc1 | 84.3%
CC(=O)OC1C=CC(OC(C)=O)O1 (stereo unspecified) | 92.7%
Cc1ccc(Cl)cc1NC(=O)CCl | 81.2%
CCC(C)[C@H](NC(C)=O)C(=O)N[C@@H](CCCNC(=N)N)C(=O)N[C@@H](CCCCN)C(=O)N[C@@H](CC1CCC(O)CC1)C(=O)NC(C(=O)N[C@@H](CCSC)C(=O)N[C@@H](CCCNC(=N)N)C(=O)N[C@@]1(C)CCC/C=C\CCC[C@@](C)(C(=O)NC(C(=O)N[C@@H](CCC(=O)O)C(=O)N[C@@H](CC(C)C)C(=O)N[C@H](C(=O)N[C@@H](CCC(=O)O)C(N)=O)C(C)C)[C@@H](C)O)NC(=O)[C@H](CCC(N)=O)NC(=O)[C@H](CC(C)C)NC(=O)[C@H](CC(C)C)NC1=O)[C@@H](C)O (stereo partly specified) | 99.1%
COc1cc2cc(Oc3ccc(NC(=O)c4cccc(C(F)(F)F)c4)cc3)c(C)nc2cc1OC | 9.54% (active)
COC(=O)C1(O)NC(=C(C#N)C#N)C(C#N)=C1C(=O)c1ccc(OC)c(OC)c1 (stereo unspecified) | 76.9%
COc1ccc(-c2onc(N)c2-c2cc(OC)c3c(c2)OCO3)cc1 | 61.4%
NC(N)=N/N=C(\c1ccccc1)C(O)c1ccccc1 (stereo unspecified) | 94.6%
COc1cc2cc(Oc3ccc(NC(=O)c4ccccc4)cc3)c(C)nc2cc1OC | 75.4%
